This is a sample that favours compounds with a hit; in the whole collection about 0.78% have one here.
TCR act: Activators of T cell receptors: qHTS campaign | primary human leukocytes, anti-CD3, IL-2 HTRF, 48 h | 330,000 tested, under 10 active | Potency, µM (top dose mostly 9.22 µM), for inactives: top-dose activation of IL-2 secretion, actives largely listed as activators; note: % of control where 0% means no effect
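Readout: HTRF IL-2, Eu-cryptate/d2 antibody pair, 320nm excitation, 665nm emission. Stimulus: a-CD3 beads, no co-stimulation. Cells: primary human leukocytes. Exposure: 48 hr with compound.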
RXFP1 ag: qHTS Assay for Agonists of the Relaxin Receptor RXFP1; Potency, µM (highest dose often 57.5 µM), for inactives: at the top dose activation, usual class: activators; Relaxin receptor 1 (Homo sapiens), Q9HBX9; HEK293T-RXFP1 cAMP TR-FRET, 30 min; response scale: percent of porcine relaxin response, buffer zero; AID 2676, 2010; 370,000 compounds, 0.3% hits; note: potency is the fitted concentration of half-maximal effect; % is set by controls: 0 for no effect and ±100 for the full control effect; nearly all actives have a fitted effect of over 60% in size
Target sequence (Q9HBX9 whole entry, looked up): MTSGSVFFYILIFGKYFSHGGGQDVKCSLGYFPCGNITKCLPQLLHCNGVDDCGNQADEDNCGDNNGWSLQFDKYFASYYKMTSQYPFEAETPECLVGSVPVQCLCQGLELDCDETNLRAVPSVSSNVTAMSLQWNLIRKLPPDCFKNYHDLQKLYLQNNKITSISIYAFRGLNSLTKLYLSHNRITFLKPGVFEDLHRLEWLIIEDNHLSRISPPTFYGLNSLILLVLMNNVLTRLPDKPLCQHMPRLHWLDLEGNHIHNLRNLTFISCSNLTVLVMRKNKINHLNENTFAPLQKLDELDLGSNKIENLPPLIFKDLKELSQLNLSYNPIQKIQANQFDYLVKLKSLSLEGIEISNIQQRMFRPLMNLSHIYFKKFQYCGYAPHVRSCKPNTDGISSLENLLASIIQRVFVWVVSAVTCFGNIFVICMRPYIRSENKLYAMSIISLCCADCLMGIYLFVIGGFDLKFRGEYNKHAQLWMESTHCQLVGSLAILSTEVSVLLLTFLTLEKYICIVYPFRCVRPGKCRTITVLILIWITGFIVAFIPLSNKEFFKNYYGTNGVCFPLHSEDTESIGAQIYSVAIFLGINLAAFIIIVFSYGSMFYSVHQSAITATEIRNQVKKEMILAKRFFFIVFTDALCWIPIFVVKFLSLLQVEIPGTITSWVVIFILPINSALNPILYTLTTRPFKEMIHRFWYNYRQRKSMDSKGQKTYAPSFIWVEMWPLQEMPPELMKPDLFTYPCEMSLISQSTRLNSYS
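HEK293T cells stably expressing RXFP1 were pretreated with the PDE4 inhibitor Ro 20174, exposed to compounds for 30 min at 37C, lysed, and cAMP was read by TR-FRET. Data normalized to buffer (basal) and 29 nM porcine relaxin (100%).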
IL2 activator: qHTS of IL-2 Activators. 360,000 compounds, 0.065% hits. activation, % (series mostly up to about 46 µM). IL-2 activation reporter assay, cell-based qHTS; stimulated with anti-CD3/CD4/CD28 beads; in transgenic mouse T cells; in the data active = activation above about 50%; inconclusive = mostly about 30% to 49%; note: 0% is about no effect
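Readout: EGFP and DsRed signals by fluorescent plate cytometry. Unstimulated transgenic mouse T cells received compound 60 min before antibody-bead stimulation, then incubated 18 h at 37 degrees C.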
PINK1 modulator: A Quantitative High throughput Screen to Identify Chemical Modulators of PINK1 Expression; PINK1 immunofluorescence, high-content cytometry, 24 h; Potency, µM (doses to about 76.6 µM), for the others: top-dose activation (PINK1 increase), hits mostly activators; 410,000 compounds, 0.2% hits; AID 624263, 2012; active = well fitted activation curve with a large enough effect; inconclusive = small, poorly fitted or top-dose-only effect; cell line not stated here; note: potency is the fitted concentration of half-maximal effect; % of control where 0% means no effect; nearly all actives have a fitted effect of over 65% in size
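A stable cell line was treated with compounds at 5 concentrations for 24 hours, with CCCP as control. PINK1 levels and mitochondrial localization were measured by immunofluorescence with mitochondrial, cell and nuclear markers after fixation, read by laser-scanning cytometry.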
miR-21 reporter: qHTS Assay for Modulators of miRNAs and/orActivators of miR-21; Potency, µM (top dose mostly 38.3 µM), inactives show top-dose activity change, positive = activation, usual class: activators; AID 2288, 2010; HeLa miR-21 FLuc reporter, luciferase, 48 h; 340,000 tested, under 10 active;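 note: % of control where 0% means no effect; miR-21 action dims this reporter so a rising signal means less miR-21 action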
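HeLa miR-21-FLuc reporter line, endogenous miR-21; 2000 cells/well in DMEM/10% FBS; compound titration up to ~40uM final, 48 h, 37 degree Celsius; luciferase detection reagent, 15 min lysis, CCD luminescence.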
RXFP1 antagonist: qHTS Assay for Antagonists of the Relaxin Receptor RXFP1; Relaxin receptor 1 (Homo sapiens), Q9HBX9; HEK293-RXFP1, relaxin-stimulated cAMP HTRF, 30 min; active compounds read low; activity change, negative = inhibition, % at 57.5 µM; 350,000 compounds, 0.59% hits; AID 1259400, 2018;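 active = activity change of -60% or lower, but not beyond a set lower limit; inconclusive = change between -60% and -40%, or beyond the set limit; inactive = change above -40%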; note: % is set by controls: 0 for no effect and ±100 for the full control effect
* = called active by the depositor; ? = inconclusive; · = not tested or not shown; [ ] = another dose, or the depositor's remark. Unless noted, calls come from the whole dose curve; as a rule, active = well fitted curve in the direction sought with a large enough effect; inconclusive = small, poorly fitted or top-dose-only effect, or another doubt; inactive = no such curve, though single readings can be large; an effect the other way counts as inactive or inconclusive.

SMILES	TCR act	RXFP1 ag	IL2 activator	PINK1 modulator	miR-21 reporter	RXFP1 antagonist
CO[C@H]1[C@H](NC(=O)c2ccco2)c2ccccc2C12CCN(Cc1cccn1-c1ccccn1)CC2	·	·	·	-1%	·	·
Cc1cccc(N(C)C(=S)Oc2ccc3c(c2)CCC3)c1	·	·	·	·	·	-63*
COc1ccccc1C1(O)CCN(CC(=O)Nc2nc(-c3ccccc3)cs2)CC1	0%	-1%	-4	-1%	?	-76*
CC1Cc2ccccc2N1C(=O)CSc1ccccc1 (stereo not given)	0%	-1%	1	-4%[38.3 µM]	-31%	-12
CS(=O)(=O)c1ccc(-c2cn3ccccc3n2)cc1	·	·	·	·	·	-4
CCOC(=O)c1sc2nc(C)n(N)c(=O)c2c1C	2%	8%	0	-2%	-8%	-2
CC(=O)Nc1ccc(C(=O)NC2CCSc3ccccc32)cc1 (stereo not given)	-1%	0%	-1	1%	-17%	6
N#CC(C#N)=C1C=C2C=C(N3CCCCCC3)CCC2CC1 (stereo not given)	-7%[46.1 µM]	1%	2	11µM*	7%	-8
Cc1[nH]c2ccccc2c1SCCNC(=O)c1ccc(Br)o1	0%[46.1 µM]	-2%	-1	·	7%	-82*
Cn1cc(/C=C/c2cc[n+](C)cc2)c2cc(F)ccc21	14%	-1%	206*	11µM*	?	-21
O=c1oc2cc(O)c(Cl)cc2c2ccccc12	-1%[46.1 µM]	11µM*	0	-1%	-17%	43
COc1ccc(CCNC(=O)c2cnn(-c3nccc(-c4ccco4)n3)c2C)cc1	·	·	·	-1%	·	·
Cc1[nH]c2ccccc2c1/C=C/c1c[nH]c2ccccc12	·	·	·	1%	·	·
CC/C(C)=N\N=C\c1c(O)n(CC)c2cc(C3=NNC(=O)CC3)ccc12	0%[46.1 µM]	5%	1	1%	-20%	2
CCn1nc(C)cc1C(=O)NCCN1Cc2ccccc2OC(c2ccccc2F)C1 (stereo not given)	·	·	·	2%	·	·
COc1ccc(S(=O)(=O)N2CCOCC2)cc1NC(=O)CSc1nnc2ccccn12	·	3.5µM*	·	·	-1%	·
COc1ccc(OC)c(-c2cc(Cl)c3c(c2)CC(CNC(=O)c2cccnc2SC)O3)c1 (stereo not given)	·	·	·	0%	·	·
CC(C)(C)c1ccc(C(=O)Nc2onc3c2CCCC3)cc1	·	-1%	·	4%	16%	-60*
N#C/C(=C\c1ccc([N+](=O)[O-])o1)C(=O)Nc1ccc(F)cc1	1%	-1%	3	19%	15%	-68*
COc1ccccc1C1CN(Cc2cccn2-c2ncccn2)Cc2ccccc2O1 (stereo not given)	·	·	·	1%	·	·
CN1CCS/C1=C\C=C1/SC(=S)N(CC(=O)O)C1=O	1%	2%	65*	4%	7%	-2
CC(=O)N1CCN(c2cc(N3CCCC3)c(F)cc2[N+](=O)[O-])CC1	-7%	0%	2	1%	7%	-39
COc1ccc(N2CCN(C(CNC(=O)C(=O)NCCC3=CCCCC3)c3ccco3)CC2)cc1 (stereo not given)	3%	1%	-2	-1%	-10%	·
CC1=NOC(=O)/C1=C\c1ccc(-c2ccccc2Br)o1	0%	18µM*	-1	-1%	?	-9
CCOc1ccc(C(C(=O)NCC2CCCO2)N(C(=O)c2snc(C(N)=O)c2N)c2ccccc2F)cc1 (stereo not given)	-5%	?	-1	3%	13%	?
SMILES	TCR act	RXFP1 ag	IL2 activator	PINK1 modulator	miR-21 reporter	RXFP1 antagonist
O=C1C=C(c2ccccc2)C(=O)N1Nc1ccccc1	-1%	1%	12	-6%	?	-109*
COc1ccc(/C(C)=N/NC(=S)NCCc2ccccc2)c(O)c1	7%	1%	3	5%	3%	-62*
Nc1c(C(=O)NCC2CCCO2)sc2nc3c(c(-c4ccco4)c12)CC/C3=C\c1ccco1 (stereo not given)	1%[46.1 µM]	1%	0	2%	-4%	-102*
Cc1nonc1NC(=O)CSc1nc2c(C)cccc2cc1C#N	0%	29%	5	45µM*	-38%	-9
COCc1c(C(=O)N2CCC(N3CCCCC3)CC2)cnn1-c1ncc(C)c(-c2cccs2)n1	·	·	·	0%	·	·
Cc1cc(C)cc(OCC(=O)N(Cc2ccco2)Cc2ccccc2Cl)c1	·	0%	·	?	11%	-36
Cc1ccc(C(=O)Nc2nc(-c3ccco3)c(-c3ccco3)s2)o1	10%	-3%	2	10%	·	-81*
COc1ccc(CN(CC(=O)NCCC(C)C)C(=O)CCC(=O)Nc2nccs2)cc1	-4%	-4%	0	1%	1%	-69*
O=C(NCC1CCCO1)c1ccc(Cn2c(=S)[nH]c3ccccc3c2=O)cc1 (stereo not given)	-4%	4%	-1	3%	-8%	?
O=C(O)CCCC[P+](c1ccccc1)(c1ccccc1)c1ccccc1	·	·	·	·	·	4
C=CCc1cccc2cc(C(=O)NCc3cccnc3)c(=O)oc12	·	1%	-1	·	-4%	-8
Cc1ccc(NC(=S)NC2CCSc3ccccc32)cc1 (stereo not given)	-8%	1%	0	9%	6%	-62*
CCOc1ccc(NC(=O)C(=O)NCC(c2cccnc2)N2CCc3ccccc32)cc1 (stereo not given)	·	1%	·	0%	-10%	-64*
CCOCCCNC(=O)c1ccc(Cn2c(=S)[nH]c3c([nH]c4ccc(OC)cc43)c2=O)cc1	2%	2%	0	0%	-7%	-36
O=C(Nc1cccc(Cl)c1Cl)c1snnc1-c1ccccc1	-6%	4%	0	3%	-2%	-8
O=c1[nH]sc2cc(Cl)ccc12	·	·	·	·	·	19
O=C(O)c1cccc(Cn2c(Cl)c(/C=N/Nc3ccccc3)sc2=O)c1	-3%	-5%	-2	0%	-8%	-74*
O=C(NCCN1Cc2ccccc2OC(c2ccccc2F)C1)c1cncs1 (stereo not given)	·	·	·	0%	·	·

Screening results from PubChem.
